Assay results taken from PubChem BioAssay (NCATS).
A number with no mark means an inactive call. Inconclusive results are not listed. The source made the active and inactive calls. Unless noted, the call rests on the fitted dose curve; in most records, active means well fitted curve in either direction with a large enough effect (not every such curve was filed as active); inconclusive means small, poorly fitted or top-dose-only effect, or another doubt; inactive means flat fitted curve, though single readings scatter.

Legend:
[1] = target: Lysosomal acid glucosylceramidase (Homo sapiens) (UniProt P04062); test: Glucocerebrosidase-p2 (AID 348; in the data active means potency below about 10 µM; further: potency means the concentration at half of the fitted maximal effect); settings: purified GBA, blue fluorogenic substrate, 40 min
Chain of Lysosomal acid glucosylceramidase (Homo sapiens) (P04062 whole entry, looked up): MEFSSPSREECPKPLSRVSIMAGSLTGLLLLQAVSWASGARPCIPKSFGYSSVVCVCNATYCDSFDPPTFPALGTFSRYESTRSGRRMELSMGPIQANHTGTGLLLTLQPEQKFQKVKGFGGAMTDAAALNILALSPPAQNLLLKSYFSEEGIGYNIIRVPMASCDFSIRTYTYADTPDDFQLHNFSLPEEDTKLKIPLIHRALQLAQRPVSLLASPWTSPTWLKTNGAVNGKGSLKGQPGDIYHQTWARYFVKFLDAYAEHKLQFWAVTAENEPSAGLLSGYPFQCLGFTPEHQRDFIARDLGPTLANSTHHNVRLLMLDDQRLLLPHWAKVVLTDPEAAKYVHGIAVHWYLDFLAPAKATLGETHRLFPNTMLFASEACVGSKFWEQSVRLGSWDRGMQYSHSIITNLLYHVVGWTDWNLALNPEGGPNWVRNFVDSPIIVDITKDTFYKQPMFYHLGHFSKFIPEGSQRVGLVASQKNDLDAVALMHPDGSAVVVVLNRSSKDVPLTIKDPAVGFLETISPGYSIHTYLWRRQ
Procedure, shortened: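 Normal human glucocerebrosidase (0.2 nM) with blue fluorogenic substrate (80 uM final) in citrate/phosphate pH 5.9 with 10mM sodium taurocholate, 0.01% tween-20; 40 min RT, NaOH/glycine stop; fluorescence Ex 365/Em 440; AC50 from a titration from 0.6 nM upwards.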

[2] = AP1 Signaling Pathway (AID 357); settings: ME-180 AP-1-bla reporter, EGF-induced, beta-lactamase ratio, 5 h; at 7.69 µM (top of the series) unless noted;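 further: ME-180 reporter cells stimulated with EGF at its EC50 level; on the % scale 0 is the no-effect control and ±100 the full control effect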
Procedure, shortened: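 Titration-series screen for positive or negative modulators of EC50 EGF-induced signaling in ME-180 cells carrying an AP-1-driven beta-lactamase reporter. After 5 hours at 37 degrees Celsius, CCF4 460nm/530nm emission ratio gave %Activity; AC50 values derived.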

[3] = target: Cytochrome P450 1A2 (Homo sapiens) (UniProt P05177); test: p450-cyp1a2 (AID 410; calls by dose curve; further: potency means the concentration at half of the fitted maximal effect;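 on activity change, negative = inhibition: -100% = full effect of reference inhibitor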); settings: recombinant CYP1A2, luciferin-ME demethylation, luminescence; series mostly up to 57 µM
Chain of Cytochrome P450 1A2 (Homo sapiens) (P05177 whole entry, looked up): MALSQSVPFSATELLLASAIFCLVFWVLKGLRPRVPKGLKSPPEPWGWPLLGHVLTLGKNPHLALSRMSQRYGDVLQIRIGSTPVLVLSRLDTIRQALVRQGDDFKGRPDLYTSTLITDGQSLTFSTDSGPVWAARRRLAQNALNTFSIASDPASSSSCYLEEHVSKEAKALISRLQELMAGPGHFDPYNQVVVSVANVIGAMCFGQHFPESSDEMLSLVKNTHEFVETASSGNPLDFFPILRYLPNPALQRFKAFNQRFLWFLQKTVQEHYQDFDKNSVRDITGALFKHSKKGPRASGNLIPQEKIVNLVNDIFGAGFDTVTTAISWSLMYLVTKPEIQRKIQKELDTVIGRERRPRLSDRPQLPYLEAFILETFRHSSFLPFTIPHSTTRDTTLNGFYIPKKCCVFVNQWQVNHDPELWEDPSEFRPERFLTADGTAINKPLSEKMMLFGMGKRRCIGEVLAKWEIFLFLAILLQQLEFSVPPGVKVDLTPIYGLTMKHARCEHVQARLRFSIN
Procedure, shortened: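 Read-out is luminescence from luciferin produced by CYP1A2 demethylation of Luciferin-ME (100uM, at Km). Detection reagent stopped the 60 min NADPH-dependent reaction; signals were normalized to 57 uM furafylline.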

[4] = NFAT Signaling Pathway (AID 444); settings: Jurkat NFAT-bla M1, carbachol, beta-lactamase ratio, 5 h; at 7.69 µM (top of the series) unless noted;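 further: carbachol stimulus at about its EC50 of 1 µM final; on the % scale 0 is the no-effect control and ±100 the full control effect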
Procedure, shortened: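 Jurkat cells with NFAT-driven β-lactamase reporter and co-expressed M1 receptor, stimulated with carbachol (final 1 uM, ~EC50), compound titration, 5 h at 37 °C. CCF4 loaded 1 h at RT; 460/530 nm ratio gave %activity and AC50.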

[5] = Stat Signaling Pathway (AID 446); settings: ME-180 SIE beta-lactamase reporter, IL-6 stimulated, 5 h; at 7.69 µM (top of the series) unless noted;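 further: ME-180 cervical cancer cells given 40 pM IL-6 alongside compound; SIE-controlled beta-lactamase reporter measured as 460/530 nm FRET emission ratio; on the % scale 0 is the no-effect control and ±100 the full control effect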
Procedure, shortened: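 Emission at 460 and 530 nm (excitation 405 nm) reports SIE-controlled beta-lactamase in ME-180 cells. Cells received compound with 40 pM IL-6 for 5 hrs at 37 C; data scaled between 300 pM IL-6 and 125 nM JAK-inhibitor controls.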

[6] = target: Glucocorticoid receptor (Homo sapiens) (UniProt P04150); test: GR-EFC Redistribution (AID 451; calls by dose curve; further: potency means the concentration at half of the fitted maximal effect); settings: CHO-K1 GR-EFC translocation, beta-gal luminescence, 2 h
Chain of Glucocorticoid receptor (Homo sapiens) (P04150 whole entry, looked up, the tested form may be a part): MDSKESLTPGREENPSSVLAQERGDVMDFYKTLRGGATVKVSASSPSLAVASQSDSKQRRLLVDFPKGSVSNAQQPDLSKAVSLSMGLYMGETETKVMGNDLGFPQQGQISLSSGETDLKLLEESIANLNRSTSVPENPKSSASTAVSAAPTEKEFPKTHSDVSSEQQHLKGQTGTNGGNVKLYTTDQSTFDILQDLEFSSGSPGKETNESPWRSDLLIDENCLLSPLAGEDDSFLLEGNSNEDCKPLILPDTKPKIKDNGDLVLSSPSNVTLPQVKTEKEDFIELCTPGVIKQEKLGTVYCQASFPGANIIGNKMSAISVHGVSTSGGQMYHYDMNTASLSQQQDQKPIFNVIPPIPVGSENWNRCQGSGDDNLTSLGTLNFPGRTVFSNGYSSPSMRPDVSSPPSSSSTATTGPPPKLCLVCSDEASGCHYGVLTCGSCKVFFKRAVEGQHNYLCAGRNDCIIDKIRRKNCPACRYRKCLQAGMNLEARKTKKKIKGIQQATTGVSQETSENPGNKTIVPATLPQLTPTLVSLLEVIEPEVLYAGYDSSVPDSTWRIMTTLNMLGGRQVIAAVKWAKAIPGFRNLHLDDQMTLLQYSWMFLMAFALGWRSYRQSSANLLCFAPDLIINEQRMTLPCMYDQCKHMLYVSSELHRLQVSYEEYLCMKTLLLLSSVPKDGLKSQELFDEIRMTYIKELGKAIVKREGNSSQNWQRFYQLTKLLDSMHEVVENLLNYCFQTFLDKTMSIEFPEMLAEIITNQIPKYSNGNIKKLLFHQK
Procedure, shortened: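 CHO-K1 cells expressing nuclear EA and GR-ED fragments of b-gal; compounds titrated up to 46 uM final, 2 h at 37 C. GR nuclear translocation read as complemented b-gal luminescence after 1 h RT detection.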

[7] = target: Mitogen-activated protein kinase 10 (Mus musculus) (UniProt Q61831); test: JNK3 AlphaScreen Assay (AID 530); settings: JNK3 lysate, c-Jun phosphorylation; series mostly up to 57.1 µM;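 further: kinase came from lysate of stimulated human HepG2 cells; signal reports phosphorylation of biotinylated GST-cJun 1-79 at Ser73 with 10 µM ATP; on the % scale 0 is the no-effect control and ±100 the full control effect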
Procedure, shortened: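 HepG2 lysate (IL-1b/TNFa pre-activated) + biotin-GST-cJun 1-79 + anti-pSer73 cJun; cpd titration, 15 min RT; ATP 10 uM start; Tris pH 7.6, MgCl2, DTT, vanadate; beads in EDTA buffer; AlphaScreen.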

[8] = target: 3',5'-cyclic-AMP phosphodiesterase 4B (Homo sapiens) (UniProt Q07343); test: qHTS Assay for Inhibitors of PDE-IV (AID 607; active means well fitted activation curve with a large enough effect in the main read-out, with a control signal flat, not every such curve was filed as active; further: % of control where 0% means no effect); settings: HEK293 ACTOne CNG channel cells, membrane potential fluorescence; series mostly up to 22.9 µM
Chain of 3',5'-cyclic-AMP phosphodiesterase 4B (Homo sapiens) (Q07343 whole entry, looked up): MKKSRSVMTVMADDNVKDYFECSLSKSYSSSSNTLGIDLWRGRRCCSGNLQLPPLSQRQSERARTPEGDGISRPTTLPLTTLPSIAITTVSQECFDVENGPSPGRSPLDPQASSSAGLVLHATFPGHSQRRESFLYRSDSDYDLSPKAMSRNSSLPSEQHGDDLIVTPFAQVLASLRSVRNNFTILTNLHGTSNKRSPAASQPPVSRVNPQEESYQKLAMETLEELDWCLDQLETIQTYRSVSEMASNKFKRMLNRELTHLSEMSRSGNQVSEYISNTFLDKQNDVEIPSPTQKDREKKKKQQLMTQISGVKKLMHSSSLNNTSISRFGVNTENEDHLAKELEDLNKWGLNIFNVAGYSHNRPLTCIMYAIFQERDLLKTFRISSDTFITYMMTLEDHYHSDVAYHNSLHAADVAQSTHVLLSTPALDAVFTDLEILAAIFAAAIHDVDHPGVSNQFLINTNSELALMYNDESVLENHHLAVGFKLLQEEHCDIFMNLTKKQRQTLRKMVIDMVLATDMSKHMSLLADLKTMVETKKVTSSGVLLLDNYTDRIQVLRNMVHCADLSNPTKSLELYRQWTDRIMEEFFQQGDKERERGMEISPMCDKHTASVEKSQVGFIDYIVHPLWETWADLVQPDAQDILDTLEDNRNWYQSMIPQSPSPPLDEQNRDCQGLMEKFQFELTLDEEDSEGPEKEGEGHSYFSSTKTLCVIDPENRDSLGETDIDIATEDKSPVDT
Procedure, shortened: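 The readout is membrane depolarisation from a cAMP-sensing CNG channel, detected with a potential dye at ex 535/em 590. Cells were HEK293-derived (endogenous PDE-IV) at 1000 cells/well, titrated up to 22.9 uM final.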

[9] = target: Cytochrome P450 2C9 (Homo sapiens) (UniProt P11712); test: qHTS Assay for Inhibitors and Substrates of Cytochrome P450 2C9 (AID 883; active means well fitted curve in the direction sought with a large enough effect; an effect the other way counts as inactive or inconclusive; further: nearly all actives have a fitted effect of over 60% in size; further: potency means the concentration at half of the fitted maximal effect); settings: recombinant CYP2C9, luciferin-H luminescence, 60 min; series mostly up to 57.1 µM
Chain of Cytochrome P450 2C9 (Homo sapiens) (P11712 whole entry, looked up): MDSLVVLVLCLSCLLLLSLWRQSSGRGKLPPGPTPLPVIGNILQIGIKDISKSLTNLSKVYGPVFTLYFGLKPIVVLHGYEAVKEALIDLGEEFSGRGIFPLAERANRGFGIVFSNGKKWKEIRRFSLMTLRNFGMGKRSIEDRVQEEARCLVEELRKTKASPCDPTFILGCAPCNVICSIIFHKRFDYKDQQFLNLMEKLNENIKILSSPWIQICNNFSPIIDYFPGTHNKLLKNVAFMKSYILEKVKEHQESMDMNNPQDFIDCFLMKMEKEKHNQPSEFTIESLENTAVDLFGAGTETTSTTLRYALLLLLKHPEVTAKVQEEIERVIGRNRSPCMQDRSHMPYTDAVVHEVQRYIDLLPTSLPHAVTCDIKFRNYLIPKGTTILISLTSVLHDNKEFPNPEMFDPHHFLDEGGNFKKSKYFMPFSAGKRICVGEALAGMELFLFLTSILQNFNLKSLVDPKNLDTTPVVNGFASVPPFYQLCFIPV
Procedure, shortened: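 10nM CYP2C9 + 100uM Luciferin-H (=KM), 25mM KPO4; cpd 10 min 37C; NADPH regen, 60 min 37C; stop/detect with P450 Glo-Buffer 20 min; luminescence. Norm. to 57uM sulphaphenazole as full inhibition.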

[10] = target: Cytochrome P450 3A4 (Homo sapiens) (UniProt P08684); test: qHTS Assay for Activators of Cytochrome P450 3A4 (AID 885; active means well fitted curve in the direction sought with a large enough effect; an effect the other way counts as inactive or inconclusive; further: nearly all actives have a fitted effect of over 65% in size; further: potency means the concentration at half of the fitted maximal effect); settings: recombinant CYP3A4, Luciferin-PPXE luminescence, 60 min; series mostly up to 57.1 µM
Chain of Cytochrome P450 3A4 (Homo sapiens) (P08684 whole entry, looked up): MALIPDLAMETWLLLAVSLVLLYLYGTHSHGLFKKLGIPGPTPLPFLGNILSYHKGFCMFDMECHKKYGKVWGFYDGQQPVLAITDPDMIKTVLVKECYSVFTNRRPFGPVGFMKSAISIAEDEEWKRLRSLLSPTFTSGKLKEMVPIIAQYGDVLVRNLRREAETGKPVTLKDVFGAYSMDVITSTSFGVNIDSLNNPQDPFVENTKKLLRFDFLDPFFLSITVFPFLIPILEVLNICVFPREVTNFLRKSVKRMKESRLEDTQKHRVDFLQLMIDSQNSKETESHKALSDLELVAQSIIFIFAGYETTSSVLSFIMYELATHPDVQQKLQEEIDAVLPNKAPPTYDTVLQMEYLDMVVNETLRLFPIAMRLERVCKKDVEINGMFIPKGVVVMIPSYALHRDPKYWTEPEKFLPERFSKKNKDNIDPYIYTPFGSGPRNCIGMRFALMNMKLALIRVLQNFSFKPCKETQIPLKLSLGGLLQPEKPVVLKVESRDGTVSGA
Procedure, shortened: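 Activators are scored by enhanced luminescence from CYP3A4 conversion of luciferin-PPXE (25uM, equal to KM) to luciferin, after 60 min at RT with an NADPH-regenerating system.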

[11] = qHTS Assay for Identification of Small Molecule Agonists for Hypoxia Response Element Signaling Pathway (AID 914; active means well fitted activation curve with a large enough effect in the signal ratio, with a control signal flat, not every such curve was filed as active; the % refers to the signal ratio; further: % of control where 0% means no effect); settings: ME-180 (cervical carcinoma) HRE-bla reporter, beta-lactamase ratio, CoCl2, 17 h; activation: stronger effect = higher value
Procedure, shortened: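 HRE-bla ME-180 cells with beta-lactamase reporter under hypoxia response element, compounds with EC50 CoCl2 for 17 hours at 37 C. CCF4 substrate, 460nm/530nm emission ratio gave %Activity; AC50 from titration series.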

[12] = Primary qHTS for small molecule stabilizers of the endoplasmic reticulum resident proteome: Secreted ER Calcium Modulated Protein (SERCaMP) assay (AID 1508630; active means well fitted curve in the direction sought with a large enough effect; an effect the other way counts as inactive or inconclusive; further: on the % scale 0 is the no-effect control and ±100 the full control effect); settings: SH-SY5Y GLuc-SERCaMP (Gaussia luciferase released on ER calcium loss) secretion, thapsigargin, luminescence; series mostly up to 38.4 µM
Procedure, shortened: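 The SH-SY5Y reporter protocol was run at 3 concentrations up to 38.3 uM (primary) or 11 concentrations (follow-up): 16 h compound, 100 nM thapsigargin for 4 h, then extracellular luciferase luminescence.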

[13] = target: Cytochrome P450 3A4 (Homo sapiens) (UniProt P08684); test: qHTS Assay for Inhibitors and Substrates of Cytochrome P450 3A4 (AID 884; active means well fitted curve in the direction sought with a large enough effect; an effect the other way counts as inactive or inconclusive; further: nearly all actives have a fitted effect of over 50% in size; further: potency means the concentration at half of the fitted maximal effect); settings: recombinant CYP3A4, Luciferin-PPXE luminescence; series mostly up to 57.1 µM
Procedure, shortened: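 Luminescent readout of luciferin produced by CYP3A4 (20 nM) dealkylation of Luciferin-PPXE, 25 uM (its KM). NADPH-driven reaction ran 60 min at RT after 10 min compound preincubation; data scaled to 57 uM ketoconazole as 100% inhibition.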

[14] = target: Cytochrome P450 2D6 (Homo sapiens) (UniProt P10635); test: qHTS Assay for Inhibitors and Substrates of Cytochrome P450 2D6 (AID 891; active means well fitted curve in the direction sought with a large enough effect; an effect the other way counts as inactive or inconclusive; further: nearly all actives have a fitted effect of over 60% in size; further: potency means the concentration at half of the fitted maximal effect); settings: recombinant CYP2D6, luciferin-ME EGE luminescence; series mostly up to 57.1 µM
Chain of Cytochrome P450 2D6 (Homo sapiens) (P10635 whole entry, looked up): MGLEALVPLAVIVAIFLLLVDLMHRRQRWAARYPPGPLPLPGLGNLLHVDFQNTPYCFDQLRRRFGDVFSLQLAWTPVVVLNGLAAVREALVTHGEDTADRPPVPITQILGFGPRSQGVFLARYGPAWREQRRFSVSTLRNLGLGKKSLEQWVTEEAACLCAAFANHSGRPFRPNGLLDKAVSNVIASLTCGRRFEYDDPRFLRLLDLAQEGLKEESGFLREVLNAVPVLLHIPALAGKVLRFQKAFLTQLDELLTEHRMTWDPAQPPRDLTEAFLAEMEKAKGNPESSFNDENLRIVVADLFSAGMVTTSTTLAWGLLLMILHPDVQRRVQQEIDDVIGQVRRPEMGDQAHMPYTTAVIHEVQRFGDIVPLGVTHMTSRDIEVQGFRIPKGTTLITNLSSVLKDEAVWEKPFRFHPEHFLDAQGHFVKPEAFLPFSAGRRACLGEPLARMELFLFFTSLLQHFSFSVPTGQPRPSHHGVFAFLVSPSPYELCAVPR
Procedure, shortened: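 Luminescent read-out of luciferin formed by 5 nM human CYP2D6 demethylating 30 uM Luciferin-ME EGE (Km level) over 60 min at room temperature after NADPH regeneration addition. Data normalized to full inhibition by 1.43 uM quinidine.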

[15] = target: Cytochrome P450 2C19 (Homo sapiens) (UniProt P33261); test: qHTS Assay for Inhibitors and Substrates of Cytochrome P450 2C19 (AID 899; active means well fitted curve in the direction sought with a large enough effect; an effect the other way counts as inactive or inconclusive; further: nearly all actives have a fitted effect of over 60% in size; further: potency means the concentration at half of the fitted maximal effect); settings: recombinant CYP2C19, luciferin-H EGE luminescence; series mostly up to 57.1 µM
Chain of Cytochrome P450 2C19 (Homo sapiens) (P33261 whole entry, looked up): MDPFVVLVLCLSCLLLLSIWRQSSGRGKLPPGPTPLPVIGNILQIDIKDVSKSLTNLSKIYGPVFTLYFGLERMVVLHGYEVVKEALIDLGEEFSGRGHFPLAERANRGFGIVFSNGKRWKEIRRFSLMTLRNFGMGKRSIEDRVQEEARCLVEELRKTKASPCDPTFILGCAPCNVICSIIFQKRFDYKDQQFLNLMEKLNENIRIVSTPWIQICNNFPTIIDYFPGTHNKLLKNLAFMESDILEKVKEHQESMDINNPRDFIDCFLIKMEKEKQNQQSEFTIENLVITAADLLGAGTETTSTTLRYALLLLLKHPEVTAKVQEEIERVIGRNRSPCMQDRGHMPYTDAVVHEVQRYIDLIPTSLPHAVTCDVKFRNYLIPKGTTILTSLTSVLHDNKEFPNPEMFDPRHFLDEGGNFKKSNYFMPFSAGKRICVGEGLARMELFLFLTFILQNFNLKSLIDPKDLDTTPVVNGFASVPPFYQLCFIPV
Procedure, shortened: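 Luminescent read-out of luciferin formed from Luciferin-H EGE (10uM, equal to KM). Enzyme 5nM in 50mM KPO4; compound added, 10 min at 37C, then NADPH regenerating system for 60 min at 37C. Full inhibition defined by 57uM ketoconazole.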

SMILES	Potency [1] [µM]	activity change, negative = inhibition [2] [%]	Potency [3]	activity change, negative = inhibition [4] [%]	activity, negative = inhibition [5] [%]	Potency [6] [µM]	Potency [7]	Potency [8]	Potency [9]	Potency [10]	activation [11] [%]	outcome [12]	Potency [13]	Potency [14]	Potency [15]
COc1ccc(NC(=O)N2CC[C@@]3(CCCN(C(=O)c4c(C)noc4C)C3)C2)cc1	> 11.4	-9.74	inactive	-10.6	-10.2	> 46	inactive	inactive	inactive	inactive	-0.633	inactive	–	–	–
O=C(c1cccc(F)c1)N1CCC2(CC1)CN(c1ccc(-c3ccccc3)cc1)C2	> 11.4	9.76	inactive	-5.75	-20.4	> 46	inactive	inactive	–	2.51 µM (active)	–	inactive	inactive	–	–
COC(=O)N1CCC2(CCCN(C(c3ccccc3)c3ccccc3)C2)CC1	> 11.4	11.9	15.8 µM (active)	-16.3	13.3	> 46	inactive	inactive	–	inactive	–	inactive	–	–	–
O=C(Nc1ccccc1)N1CCC2(CC1)CCN(C(=O)c1cccc(F)c1)CC2	> 11.4	2.8	10 µM (active)	14.6	-12.9	> 46	inactive	inactive	–	12.6 µM (active)	-13.7	inactive	inactive	–	–
CS(=O)(=O)N1CCC2(CCCN(C(=O)Nc3cccc(F)c3)C2)CC1	> 11.4	3.4	inactive	10.8	-4.84	> 46	inactive	inactive	–	inactive	–	inactive	–	–	–
O=C(c1cccc(F)c1)N1CCC[C@@]2(CCN(c3cccc(-c4ccccc4)c3)C2)C1	> 11.4	4.68	15.8 µM (active)	-14.4	-5.9	> 46	inactive	inactive	–	inactive	–	inactive	7.94 µM (active)	–	–
O=C(c1cnccn1)N1CCC2(CC1)CCN(c1ccccc1)CC2	> 11.4	-3.01	inactive	9.49	-24.3	> 46	inactive	inactive	–	–	–	inactive	inactive	–	–
O=C(Oc1ccccc1)N1CCC2(CC1)CN(c1ncccn1)C2	> 11.4	-11.2	25.1 µM (active)	-7.82	-0.184	> 46	inactive	inactive	–	15.8 µM (active)	–	inactive	inactive	–	–
COC(=O)N1CCC2(CCCN(C(=O)Nc3ccc(OC)cc3)C2)CC1	> 11.4	-3.8	20 µM (active)	-6.91	-13.9	> 46	inactive	inactive	–	inactive	–	inactive	–	–	–
Cn1cccc1C(=O)N1CCC[C@@]2(CCN(Cc3nccs3)C2)C1	> 11.4	-4.63	inactive	12.5	9.2	> 46	inactive	inactive	–	inactive	–	inactive	–	–	–
O=C(c1ccco1)N1CCC2(CCCN(c3ccccc3)C2)CC1	> 11.4	-6.34	inactive	-15.1	-2.43	> 46	inactive	inactive	–	inactive	–	inactive	–	–	–
O=C(Nc1cccc(F)c1)N1CC[C@@]2(CCCN(S(=O)(=O)c3ccccc3)C2)C1	> 11.4	-21	15.8 µM (active)	7.62	-7.95	> 46	inactive	inactive	–	inactive	–	inactive	–	–	–
CC(C)NC(=O)N1CCCC2(CCN(C(=O)c3cccn3C)CC2)C1	> 11.4	4.84	inactive	-17.7	14.5	> 46	inactive	inactive	–	inactive	–	inactive	–	–	–
Cc1noc(C)c1C(=O)N1CCC[C@@]2(CCN(Cc3nccs3)C2)C1	> 11.4	-0.7	inactive	9.88	-7.79	> 46	inactive	inactive	–	inactive	–	inactive	–	–	–
COc1ccc(NC(=O)N2CCCC3(CCN(C(=O)c4cccn4C)CC3)C2)cc1	> 11.4	-2.59	25.1 µM (active)	-20.9	-3.06	> 46	inactive	inactive	–	inactive	–	inactive	–	–	–
COc1ccc(NC(=O)N2CCC3(CC2)CCN(C(=O)c2cccn2C)CC3)cc1	> 11.4	-7.7	inactive	-0.784	2.55	> 46	inactive	inactive	–	–	–	inactive	inactive	–	–
COc1ccc(C(=O)N2CCC3(CCN(Cc4ccncc4)CC3)CC2)cc1	> 11.4	-7.79	inactive	-24.2	11.1	> 46	inactive	inactive	–	inactive	–	inactive	–	–	–
O=C(c1cnccn1)N1CCC2(CC1)CCN(c1ccccn1)CC2	> 11.4	-11.4	inactive	-4.5	3.98	> 46	inactive	inactive	–	15.8 µM (active)	–	inactive	inactive	–	–
O=C(Nc1cccc(F)c1)N1CCC2(CC1)CCN(C(=O)c1ccco1)CC2	> 11.4	-3.88	inactive	4.6	4.97	> 46	inactive	inactive	–	–	–	inactive	inactive	–	–
COc1ccc(NC(=O)N2CCC3(CC2)CCN(C(=O)c2ccncc2)CC3)cc1	> 11.4	-0.635	25.1 µM (active)	3.85	4.58	> 46	inactive	inactive	–	inactive	–	inactive	–	–	–
O=S(=O)(c1ccccc1)N1CCC2(CC1)CN(C(c1ccccc1)c1ccccc1)C2	> 11.4	15.1	inactive	-14.8	-6.71	> 46	inactive	inactive	–	3.16 µM (active)	–	inactive	inactive	2.51 µM (active)	–
COCC(=O)N1CCC2(CC1)CN(C(=O)Nc1ccccc1)C2	> 11.4	7.47	12.6 µM (active)	18.9	-7.39	> 46	inactive	inactive	1.58 µM (active)	–	–	inactive	–	–	5.01 µM (active)
Cc1noc(C)c1C(=O)N1CCC[C@@]2(CCN(Cc3ccc(C#N)cc3)C2)C1	> 11.4	-6.54	inactive	17.1	6.11	> 46	inactive	inactive	inactive	–	–	inactive	inactive	inactive	inactive
O=C(c1cc(C(F)(F)F)cc(C(F)(F)F)c1)N1CCC2(CC1)CN(c1ncccn1)C2	> 11.4	-14.3	inactive	31	1.12	> 46	inactive	inactive	inactive	–	–	inactive	–	inactive	inactive
O=C(c1ccncc1)N1CCC[C@@]2(CCN(c3ccccc3)C2)C1	> 11.4	-9.5	inactive	-16.6	3.29	> 46	inactive	inactive	–	inactive	–	inactive	3.16 µM (active)	–	–
Cn1cccc1C(=O)N1CCC2(CCCN(c3ncccn3)C2)CC1	> 11.4	7.97	inactive	2.93	-5.18	> 46	inactive	inactive	inactive	–	–	inactive	–	inactive	inactive
CS(=O)(=O)N1CCC[C@@]2(CCN(C(=O)Nc3cccc(C#N)c3)C2)C1	> 11.4	-2.32	inactive	9.12	1.86	> 46	inactive	inactive	–	inactive	–	inactive	–	–	–
COc1ccc(C(=O)N2CCC3(CCCN(c4ncccn4)C3)CC2)cc1	> 11.4	0.224	20 µM (active)	13.8	-4.23	> 46	inactive	inactive	–	inactive	–	inactive	–	–	–
O=C(c1ccco1)N1CCC2(CC1)CCN(c1ccc(-c3ccccc3)cc1)CC2	> 11.4	-1.18	inactive	17.6	-2.58	> 46	inactive	inactive	–	–	–	inactive	inactive	–	–
